Measurements reported in PubChem BioAssay (NCI).
Compounds without any hit were thinned out: in the full panel of roughly 79,000, 15% have a hit. Calls of active or inactive are those of the source. No stated cut-off is given here; in the data, active means growth inhibition above about 70%; inactive means the rest.

Assays:
[1] = NCI Yeast Anticancer Drug Screen. Data for the rad52 strain (AID 147);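 further: 0% = growth of vehicle-treated control cultures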; details: S. cerevisiae rad52 mutant growth inhibition, active compounds read high
In short: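 Here a repair-compromised yeast strain receives each compound; its growth is then quantified and normalised to vehicle-only controls.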

[2] = NCI Yeast Anticancer Drug Screen. Data for the wt1 strain (AID 149);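 further: 0% = growth of vehicle-treated wt1 cultures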; details: S. cerevisiae wt1 strain (SPY 50644) growth inhibition, active compounds read high
In short: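 Using yeast strain wt1, compound-induced growth inhibition was determined against vehicle-treated cultures.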

[3] = NCI Yeast Anticancer Drug Screen. Data for the rad50EPP+ strain (AID 151);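 further: 0% = growth of vehicle-treated control cultures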; details: S. cerevisiae rad50 mutant strain, active compounds read high
In short: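 Read-out is yeast growth inhibition relative to vehicle; cells used were the rad50EPP+ strain.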

[4] = NCI Yeast Anticancer Drug Screen. Data for the mgt1 strain (AID 153); details: S. cerevisiae mgt1 mutant growth inhibition, active compounds read high
In short: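 Measured: inhibition of mgt1 yeast growth by compound, normalized to vehicle-treated cultures.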

[5] = NCI Yeast Anticancer Drug Screen. Data for the rad50 strain (AID 155);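 further: 0% = growth of vehicle-only cultures of the same strain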; details: S. cerevisiae rad50 strain growth inhibition, active compounds read high
In short: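 Relative growth inhibition (compound vs vehicle) was measured in yeast with a defined repair-gene alteration.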

[6] = NCI Yeast Anticancer Drug Screen. Data for the mec2-1 strain (AID 157); details: S. cerevisiae mec2-1 strain, active compounds read high
In short: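 Using mec2-1 yeast: add compound, measure growth, express inhibition versus vehicle-treated cultures.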

[7] = NCI Yeast Anticancer Drug Screen. Data for the rad14 strain (AID 159);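 further: 0% = growth of vehicle-treated control cultures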; details: S. cerevisiae rad14 strain growth inhibition, active compounds read high
In short: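 Screen for anticancer potential: a yeast strain altered in DNA damage repair is grown with compound, and reduced growth is quantified against vehicle controls.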

[8] = NCI Yeast Anticancer Drug Screen. Data for the sgs1 mgt1 strain (AID 161);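 further: 0% = growth of cultures given vehicle only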; details: S. cerevisiae sgs1 mgt1 strain, active compounds read high
In short: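 Percent growth inhibition was derived by comparing compound-exposed mutant yeast with vehicle-exposed cultures. The strain carries alterations in DNA damage repair.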

[9] = NCI Yeast Anticancer Drug Screen. Data for the CLN2oe strain (AID 163);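 further: 0% = growth of vehicle-only control cultures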; details: S. cerevisiae CLN2oe strain, active compounds read high
In short: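 Whole-cell yeast growth assay. A strain engineered for altered cell-cycle control received compound, and inhibition relative to vehicle-treated cultures was recorded.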

[10] = NCI Yeast Anticancer Drug Screen. Data for the cln2 rad14 strain (AID 165);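 further: 0% = growth equal to vehicle treated cultures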; details: S. cerevisiae cln2 rad14 strain, active compounds read high
In short: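 Yeast strain cln2 rad14, bearing defects in cell cycle control and DNA repair, serves as the test system; values reflect growth inhibition compared with vehicle.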

[11] = NCI Yeast Anticancer Drug Screen. Data for the bub3 strain (AID 167); details: S. cerevisiae bub3 mutant strain, active compounds read high
In short: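 Screening used yeast with an engineered genetic alteration affecting cell cycle control. Compound-exposed cultures were compared with vehicle cultures, and reduced growth was taken as inhibition.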

[12] = NCI Yeast Anticancer Drug Screen. Data for the wt2 strain (AID 169);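 further: 0% = growth of vehicle-treated yeast cultures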; details: S. cerevisiae wt2 strain growth inhibition, active compounds read high
In short: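 Treated yeast vs. vehicle-treated yeast: growth inhibition determined.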

[13] = NCI Yeast Anticancer Drug Screen. Data for the mlh1 strain (AID 171);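 further: 0% = growth of vehicle-treated control cultures of the same strain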; details: S. cerevisiae mlh1 strain growth inhibition, active compounds read high
In short: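 A yeast strain with a defined genetic lesion serves as the test organism. Cultures receive compound or vehicle, and growth is measured.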

[14] = NCI Yeast Anticancer Drug Screen. Data for the sgs1 strain (AID 173);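 further: 0% = growth of vehicle-only control cultures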; details: S. cerevisiae sgs1 mutant, active compounds read high
In short: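 A genetically defined yeast mutant is incubated with the test compound, and its growth is compared to that of the same strain given vehicle.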

[15] = NCI Yeast Anticancer Drug Screen. Data for the mlh1 rad18 strain (AID 175); details: S. cerevisiae mlh1 rad18 strain growth inhibition, active compounds read high
In short: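 Steps: expose repair-defective yeast to compound; measure growth; express inhibition against vehicle-treated controls.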

[16] = NCI Yeast Anticancer Drug Screen. Data for the rad18 strain (AID 177); details: S. cerevisiae rad18 mutant growth inhibition, active compounds read high
In short: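 Measured value is growth inhibition of a yeast strain bearing a DNA repair alteration, referenced to vehicle-treated cells.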

[17] = at 5.0 µM (retest, dose inferred, filed as 0.5)
[18] = at 50.0 µM (retest, dose inferred, filed as 5.0)

Measured: growth inhibition

CCN(CC)CCNc1ccc2nc(C)n3c4ccc(OC)cc4c(=O)c1c23
inactive: [1]; at 1.2 µM 22% | [1]; at 3.7 µM 47% | [1]; at 11.0 µM 58% | [2]; at 1.2 µM 27% | [2]; at 3.7 µM 21% | [2]; at 11.0 µM 28% | [2]; at 33.0 µM 15% | [2]; at 100.0 µM 21% | [3]; at 1.2 µM 9% | [3]; at 3.7 µM 9% | [3]; at 11.0 µM 3% | [3]; at 33.0 µM 17% | [3]; at 100.0 µM 31% | [4]; at 1.2 µM 36% | [4]; at 3.7 µM 27% | [4]; at 11.0 µM 18% | [4]; at 33.0 µM 26% | [4]; at 100.0 µM 16% | [5]; at 1.2 µM 41% | [5]; at 3.7 µM 45% | [5]; at 11.0 µM 63% | [5]; at 50.0 µM -12.5% | [6]; at 1.2 µM 32% | [6]; at 3.7 µM 39% | [6]; [17] 16% | [6]; at 11.0 µM 37% | [6]; at 33.0 µM 40% | [6]; [18] 52% | [6]; at 50.0 µM 22.8% | [6]; at 100.0 µM 32% | [7]; at 1.2 µM 33% | [7]; at 3.7 µM 24% | [7]; at 11.0 µM 27% | [7]; at 33.0 µM 30% | [7]; at 100.0 µM 48% | [8]; [17] 13% | [8]; [18] 41% | [8]; at 50.0 µM 18.3% | [9]; at 1.2 µM 1% | [9]; at 3.7 µM 15% | [9]; at 11.0 µM 17% | [9]; at 33.0 µM 21% | [9]; at 100.0 µM 17% | [10]; [17] 25% | [10]; [18] 45% | [10]; at 50.0 µM 28.1% | [11]; at 1.2 µM 11% | [11]; at 3.7 µM 2% | [11]; [17] -31% | [11]; at 11.0 µM -3% | [11]; at 33.0 µM 16% | [11]; [18] 39% | [11]; at 50.0 µM 16.4% | [11]; at 100.0 µM 5% | [12]; at 1.2 µM -22% | [12]; at 3.7 µM -25% | [12]; at 11.0 µM -24% | [12]; at 33.0 µM -15% | [12]; at 100.0 µM -25% | [13]; at 1.2 µM 36% | [13]; at 3.7 µM 27% | [13]; at 11.0 µM 18% | [13]; at 33.0 µM 26% | [13]; at 100.0 µM 16% | [14]; at 1.2 µM 27% | [14]; at 3.7 µM 27% | [14]; at 11.0 µM 26% | [14]; at 33.0 µM 8% | [14]; at 100.0 µM 25% | [15]; [17] 29% | [15]; [18] 56% | [16]; at 1.2 µM 34% | [16]; at 3.7 µM 41% | [16]; at 11.0 µM 57% | [16]; at 33.0 µM 66%
active: [1]; at 33.0 µM 75% | [1]; at 100.0 µM 83% | [5]; [17] 84% | [5]; at 33.0 µM 82% | [5]; [18] 95% | [5]; at 100.0 µM 87% | [15]; at 50.0 µM 77.4% | [16]; at 100.0 µM 74%

O=C(C#Cc1ccccc1)/C=C/c1ccccc1
inactive: [1]; at 1.2 µM 4% | [1]; at 3.7 µM 3% | [1]; at 11.0 µM 29% | [2]; at 1.2 µM -6% | [2]; at 3.7 µM -9% | [2]; at 11.0 µM 10% | [2]; at 33.0 µM 51% | [3]; at 1.2 µM 1% | [3]; at 3.7 µM 20% | [3]; at 11.0 µM 53% | [4]; at 1.2 µM 0% | [4]; at 3.7 µM -5% | [4]; at 11.0 µM 3% | [4]; at 33.0 µM 28% | [5]; at 1.2 µM -6% | [5]; at 3.7 µM -8% | [5]; [17] -136% | [5]; at 11.0 µM 8% | [6]; at 1.2 µM 0% | [6]; at 3.7 µM 2% | [6]; [17] -43% | [6]; at 11.0 µM 4% | [6]; at 33.0 µM 16% | [6]; [18] 10% | [7]; at 1.2 µM -1% | [7]; at 3.7 µM 12% | [7]; at 11.0 µM 10% | [8]; [17] -53% | [9]; at 1.2 µM -7% | [9]; at 3.7 µM -7% | [9]; at 11.0 µM -2% | [9]; at 33.0 µM 14% | [10]; [17] -46% | [10]; [18] -23% | [11]; at 1.2 µM -2% | [11]; at 3.7 µM -1% | [11]; [17] -65% | [11]; at 11.0 µM 7% | [11]; [18] 53% | [12]; at 1.2 µM -21% | [12]; at 3.7 µM -5% | [12]; at 11.0 µM 13% | [13]; at 1.2 µM -9% | [13]; at 3.7 µM -2% | [13]; at 11.0 µM -3% | [13]; at 33.0 µM 49% | [14]; at 1.2 µM -4% | [14]; at 3.7 µM 2% | [14]; at 11.0 µM 24% | [15]; [17] -140% | [16]; at 1.2 µM -5% | [16]; at 3.7 µM 4% | [16]; at 11.0 µM 13%
active: [1]; at 33.0 µM 78% | [1]; at 100.0 µM 95% | [2]; at 100.0 µM 96% | [3]; at 33.0 µM 93% | [3]; at 100.0 µM 94% | [4]; at 100.0 µM 96% | [5]; at 33.0 µM 82% | [5]; [18] 72% | [5]; at 50.0 µM 99% | [5]; at 100.0 µM 94% | [6]; at 50.0 µM 77.3% | [6]; at 100.0 µM 96% | [7]; at 33.0 µM 82% | [7]; at 100.0 µM 96% | [8]; [18] 79% | [8]; at 50.0 µM 70.2% | [9]; at 100.0 µM 93% | [10]; at 50.0 µM 87.7% | [11]; at 33.0 µM 78% | [11]; at 50.0 µM 79.7% | [11]; at 100.0 µM 96% | [12]; at 33.0 µM 91% | [12]; at 100.0 µM 97% | [13]; at 100.0 µM 96% | [14]; at 33.0 µM 97% | [14]; at 100.0 µM 95% | [15]; [18] 72% | [15]; at 50.0 µM 77% | [16]; at 33.0 µM 81% | [16]; at 100.0 µM 95%
